A short description of test [1]: small molecules captured by biotinylated probe aFSTL3 – biochemical, small-molecule microarray, fluorescence 635/667, stem cell growth factor project, primary screen (AID 1064).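 Note: measures binding of the biotinylated anti-FSTL3 antibody to printed compounds.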 To be noted: higher = more signal.
A short description of test [2]: binders from COS7 lysate, DM2A8 probe, primary screen, torsin A project, cell lysate, small-molecule microarray, fluorescence 635/667 (AID 1065). To be noted: higher = more signal, COS7 lysate expressing mutant human TOR1A.
Test [3] in a line: small molecules captured by biotinylated probe aFGF2 – biochemical, small-molecule microarray, fluorescence 635/667, stem cell growth factor project, primary screen (AID 1067).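 Note: measures binding of biotinylated aFGF2 protein to printed compounds on slides; z-score merges feature fluorescence and signal-to-noise across triplicate slides.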 The following applies: higher = more signal.
Test [4] in a line: small molecules captured by biotinylated probe aFGF10 – biochemical, small-molecule microarray, fluorescence 635/667, stem cell growth factor project, primary screen (AID 1071).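 Note: score merges 667 nm spot intensity and signal to noise from triplicate slides.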 To be noted: higher = more signal.
Test [5] addresses Neurogenic locus notch homolog protein 2 (Homo sapiens) (UniProt Q04721). The test can be described thus: small molecules binding Notch2 protein – biochemical, small-molecule microarray, 635 nm fluorescence, stem cell growth factors, primary screen (AID 1073). The following applies: higher = more signal.
The target of test [6] is Pro-neuregulin-1, membrane-bound isoform (Homo sapiens) (UniProt Q02297). The test can be described thus: small molecules binding neuregulin-1 protein – biochemical, small-molecule microarray, fluorescence 635/667, psychiatric disease protein project, primary screen (AID 1075).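 Note: score combines 667 nm spot fluorescence with signal to noise.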 The following applies: NRG1 binding, 635 nm fluorescence, higher = more signal.
Chain of Pro-neuregulin-1, membrane-bound isoform (Homo sapiens) (Q02297 whole entry, looked up, the tested form may be a part, canonical isoform): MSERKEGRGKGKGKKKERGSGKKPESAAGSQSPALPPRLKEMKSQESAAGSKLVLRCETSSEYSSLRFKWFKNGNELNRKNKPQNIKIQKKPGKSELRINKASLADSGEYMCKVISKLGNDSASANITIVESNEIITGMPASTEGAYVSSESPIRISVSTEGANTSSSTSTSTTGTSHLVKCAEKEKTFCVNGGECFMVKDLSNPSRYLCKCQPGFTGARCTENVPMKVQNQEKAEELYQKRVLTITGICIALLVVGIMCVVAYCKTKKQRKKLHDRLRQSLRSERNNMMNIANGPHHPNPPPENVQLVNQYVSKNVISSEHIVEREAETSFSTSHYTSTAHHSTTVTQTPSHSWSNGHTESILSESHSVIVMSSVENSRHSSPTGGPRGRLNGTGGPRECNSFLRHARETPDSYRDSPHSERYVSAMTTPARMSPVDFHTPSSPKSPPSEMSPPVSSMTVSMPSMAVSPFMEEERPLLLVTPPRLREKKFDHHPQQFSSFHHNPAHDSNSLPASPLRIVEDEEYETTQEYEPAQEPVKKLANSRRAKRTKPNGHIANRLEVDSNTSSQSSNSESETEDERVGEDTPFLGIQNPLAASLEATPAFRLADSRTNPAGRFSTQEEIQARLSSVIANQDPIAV
The subject of test [7] is Neuregulin-1 EGF-like domain. The test can be described thus: small molecules binding NRG1 EGF domain – biochemical, small-molecule microarray, 635 nm fluorescence, primary screen (AID 1081).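 Note: binding of the protein to compounds printed on small-molecule microarray slides.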 To be noted: higher = more signal.
The nature of test [8]: FRG1 expression reporter modulators in myotubes – cell-based, C2C12 myotubes, firefly/Renilla luciferase, luminescence, FRG1 inhibition for FSHD, primary screen (AID 1084). The following applies: FRG1 promoter luciferase, higher = more signal, called active from +8 up or from −8 down.
The nature of test [9]: small molecules captured by biotinylated probe aFST – biochemical, small-molecule microarray, fluorescence 635/667, stem cell growth factor project, primary screen (AID 1086).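 Note: score merges 667 nm fluorescence with signal-to-noise of each printed compound spot.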 To be noted: higher = more signal.
The nature of test [10]: binders of probe aHhip on microarray, primary screen, stem cell growth factor project, biochemical, small-molecule microarray, fluorescence 635/667 (AID 1087).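 Note: score merges spot fluorescence at 667nm with spot signal to noise ratio.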 The following applies: higher = more signal.
Test [11] concerns PRMT1 (protein arginine N-methyltransferase 1). Put plainly: small molecules binding arginine methyltransferase PRMT1 – biochemical, small-molecule microarray, 635 nm fluorescence, primary screen (AID 1088).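 Note: binding of Prmt1 protein to compounds spotted on small-molecule microarray slides.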 The following applies: higher = more signal.
The nature of test [12]: growth effects on S. cerevisiae YJM789 – YJM789 clinical isolate, OD600, 24 h, basal, primary screen (AID 1089).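 Note: growth of clinical yeast isolate S. cerevisiae YJM 789 seeded 1000 cells per well; test concentration not given here.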 To be noted: higher = more signal, called active from +8 up or from −8 down.
The nature of test [13]: S. pombe growth modifiers, basal conditions – strain 972, OD600, 24 h, no modulator, primary screen (AID 1090).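 Note: basal condition with compound alone and no growth modifier present; test concentration not given here.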 The following applies: S. pombe 972 growth, higher = more signal, called active from +8 up or from −8 down.
Test [14] in a line: budding yeast growth modifiers under rapamycin – strain BY4716, OD600, 96 h, primary screen (AID 1091). Note: test concentration not given here. To be noted: S. cerevisiae BY4716 + rapamycin, higher = more signal, called active from +8 up or from −8 down.
Test [15] has as its target Torsin-1A-interacting protein 2 (Homo sapiens) (UniProt Q8NFQ8). Put plainly: small molecules binding lysate-expressed LULL1 – cell lysate, human LULL1 lysate, 635/667 nm fluorescence, primary screen (AID 1092).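 Note: probe is lysate of COS7 cells overexpressing human LULL1; score merges per-feature 667 nm fluorescence with signal-to-noise.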 The following applies: small-molecule microarray, hLULL1 lysate binding, 635 nm fluorescence; higher = more signal.
Test [16] can be described thus: optical density change of DRC41 E. coli – strain DRC41, OD650, 24 h, E. coli filamentation project, primary screen (AID 1093).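 Note: MC1000 strain lacking acrAB efflux and sulA so SOS filamentation is blocked; test concentration not given here.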 The following applies: E. coli DRC41 growth, higher = more signal, called active from +8 up or from −8 down.
A short description of test [17]: probe aLefty2 binding to arrayed compounds – biochemical, biotinylated probe, 635/667 nm fluorescence, primary screen (AID 1094).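 Note: score merges spot fluorescence near 667 nm with spot signal-to-noise ratio.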 The following applies: small-molecule microarray, higher = more signal.
Test [18] has as its system Noggin (protein binding on small-molecule microarray). The test can be described thus: small molecules binding Noggin protein – biochemical, 635/667 nm fluorescence, primary screen (AID 1095).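 Note: score merges 667 nm feature fluorescence with signal to noise over triplicate slides.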 To be noted: 635 nm fluorescence, higher = more signal.
The target in test [19] is Neurogenic locus notch homolog protein 3 (Homo sapiens) (UniProt Q9UM47). The test can be described thus: small molecules binding NOTCH3 protein – biochemical, 635/667 nm fluorescence, primary screen (AID 1096). The following applies: small-molecule microarray, 635 nm fluorescence, higher = more signal.
Chain of Neurogenic locus notch homolog protein 3 (Homo sapiens) (Q9UM47 whole entry, looked up): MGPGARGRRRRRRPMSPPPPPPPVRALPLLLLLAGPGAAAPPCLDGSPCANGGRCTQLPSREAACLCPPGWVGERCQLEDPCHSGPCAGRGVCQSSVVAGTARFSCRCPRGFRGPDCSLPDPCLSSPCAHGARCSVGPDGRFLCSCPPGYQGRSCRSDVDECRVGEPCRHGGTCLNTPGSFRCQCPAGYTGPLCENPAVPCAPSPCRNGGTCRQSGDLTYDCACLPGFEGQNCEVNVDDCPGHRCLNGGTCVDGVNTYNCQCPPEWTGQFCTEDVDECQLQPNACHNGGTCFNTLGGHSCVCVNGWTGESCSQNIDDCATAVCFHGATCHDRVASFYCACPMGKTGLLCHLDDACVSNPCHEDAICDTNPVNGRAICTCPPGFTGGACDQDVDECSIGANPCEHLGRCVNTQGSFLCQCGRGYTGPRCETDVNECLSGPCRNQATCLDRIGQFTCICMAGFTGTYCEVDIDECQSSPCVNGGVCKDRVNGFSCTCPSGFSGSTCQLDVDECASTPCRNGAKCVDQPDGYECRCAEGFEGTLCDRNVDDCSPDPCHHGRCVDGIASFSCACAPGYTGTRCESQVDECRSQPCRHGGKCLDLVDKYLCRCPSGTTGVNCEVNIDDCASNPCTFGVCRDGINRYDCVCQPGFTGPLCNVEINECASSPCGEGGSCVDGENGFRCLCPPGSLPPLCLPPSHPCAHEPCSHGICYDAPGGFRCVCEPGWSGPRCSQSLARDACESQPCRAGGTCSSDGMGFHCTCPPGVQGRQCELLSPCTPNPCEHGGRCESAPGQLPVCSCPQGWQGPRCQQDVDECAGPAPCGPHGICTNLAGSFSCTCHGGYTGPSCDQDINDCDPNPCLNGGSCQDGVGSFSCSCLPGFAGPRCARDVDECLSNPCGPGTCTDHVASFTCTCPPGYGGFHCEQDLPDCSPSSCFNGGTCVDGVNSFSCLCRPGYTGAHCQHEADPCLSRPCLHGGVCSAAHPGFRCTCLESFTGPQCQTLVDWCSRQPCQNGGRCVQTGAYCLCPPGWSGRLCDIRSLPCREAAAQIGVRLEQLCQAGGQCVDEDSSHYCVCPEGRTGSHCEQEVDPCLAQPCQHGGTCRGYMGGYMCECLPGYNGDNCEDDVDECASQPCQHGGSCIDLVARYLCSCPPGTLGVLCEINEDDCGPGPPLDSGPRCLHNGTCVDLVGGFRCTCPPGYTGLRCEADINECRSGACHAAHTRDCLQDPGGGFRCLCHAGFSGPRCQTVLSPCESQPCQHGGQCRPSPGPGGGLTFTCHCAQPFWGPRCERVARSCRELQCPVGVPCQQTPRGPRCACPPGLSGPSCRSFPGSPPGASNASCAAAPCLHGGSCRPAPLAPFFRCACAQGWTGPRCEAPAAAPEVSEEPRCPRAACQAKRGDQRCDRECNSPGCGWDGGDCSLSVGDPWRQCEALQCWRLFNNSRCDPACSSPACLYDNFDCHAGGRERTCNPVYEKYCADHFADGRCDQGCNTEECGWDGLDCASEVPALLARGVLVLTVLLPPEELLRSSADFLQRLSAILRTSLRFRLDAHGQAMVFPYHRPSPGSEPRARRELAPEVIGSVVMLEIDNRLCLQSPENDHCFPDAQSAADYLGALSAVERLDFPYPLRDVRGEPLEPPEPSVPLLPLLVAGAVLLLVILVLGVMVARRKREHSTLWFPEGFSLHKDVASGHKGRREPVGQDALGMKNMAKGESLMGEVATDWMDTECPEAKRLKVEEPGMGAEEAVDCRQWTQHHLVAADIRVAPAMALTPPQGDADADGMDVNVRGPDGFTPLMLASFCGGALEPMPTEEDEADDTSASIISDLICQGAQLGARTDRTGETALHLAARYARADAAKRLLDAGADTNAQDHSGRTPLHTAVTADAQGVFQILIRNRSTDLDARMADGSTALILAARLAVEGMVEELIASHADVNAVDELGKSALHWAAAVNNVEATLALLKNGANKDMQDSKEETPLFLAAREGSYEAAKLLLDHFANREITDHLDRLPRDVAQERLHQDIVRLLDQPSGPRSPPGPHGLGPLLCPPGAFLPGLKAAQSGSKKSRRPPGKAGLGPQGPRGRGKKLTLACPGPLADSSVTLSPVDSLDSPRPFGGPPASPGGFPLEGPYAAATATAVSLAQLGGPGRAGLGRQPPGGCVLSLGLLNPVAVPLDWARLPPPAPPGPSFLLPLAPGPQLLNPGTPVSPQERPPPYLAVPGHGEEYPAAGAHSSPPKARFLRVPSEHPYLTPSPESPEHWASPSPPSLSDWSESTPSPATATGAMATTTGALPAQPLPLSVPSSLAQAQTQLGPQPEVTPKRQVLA
A short description of test [20]: probe aEGFR binding to arrayed compounds – biochemical, biotinylated probe, 635/667 nm fluorescence, primary screen (AID 1097).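 Note: probe is a biotinylated anti-EGFR antibody binding compounds printed on slides; score combines fluorescence near 667 nm and signal to noise of each spot.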 The following applies: small-molecule microarray, higher = more signal.

“And” between values parts separate entries of the source, which are not always exact repeats. Equal values may be shown once. More than one record can exist for a structure, and the calls need not agree. The source made the active and inactive calls.

Chain of Torsin-1A-interacting protein 2 (Homo sapiens) (Q8NFQ8 whole entry, looked up): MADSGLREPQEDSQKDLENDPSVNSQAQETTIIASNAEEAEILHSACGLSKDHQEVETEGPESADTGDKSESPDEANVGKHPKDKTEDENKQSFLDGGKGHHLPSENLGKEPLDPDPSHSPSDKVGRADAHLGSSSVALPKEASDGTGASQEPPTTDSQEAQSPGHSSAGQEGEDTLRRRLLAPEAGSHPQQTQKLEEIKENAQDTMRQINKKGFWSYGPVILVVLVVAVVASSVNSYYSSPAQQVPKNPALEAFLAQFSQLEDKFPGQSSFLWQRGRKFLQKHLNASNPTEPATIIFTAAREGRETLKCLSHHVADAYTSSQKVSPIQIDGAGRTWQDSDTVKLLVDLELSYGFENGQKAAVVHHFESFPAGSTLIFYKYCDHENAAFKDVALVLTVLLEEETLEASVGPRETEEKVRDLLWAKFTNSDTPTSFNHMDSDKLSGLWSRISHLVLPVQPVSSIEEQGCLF

Turning to `CCOC(=O)c1ccc(NC(=O)O[C@H]2[C@H](OC(=O)Nc3ccccc3)[C@H](OC(=O)Nc3ccccc3)[C@@H](OC)O[C@@H]2CO)cc1`, the composite z-score in test [1] was 0.496 and 0.0126; in test [2] it was 1.19 and 1.58; in test [3] it was 0.171 and 0.0495; in test [4] it was 1.2 and 0.986; in test [5], 1.44 and 0.73; in test [6], 1.68 and 1.8. Further, the composite z-score in [7] is 1.3 and 1.35; in test [9] it was 1.18 and 0.937; in [10], -0.24 and -0.141; in test [11], 1.53; in [15], 3.01 and 3.02; in [17], 0.375 and 0.0544. Further, the composite z-score was 0.536 and 1.04 in test [18]; 1.04 and 1.05 in [19]; 0.445 and -0.0118 in test [20]. For the same compound, the z-score in test [8] is 0.822 (inactive) and -1.03 (inactive); in test [12], 1.65 (inactive) and 0.863 (inactive); in [13] it was 1.87 (inactive) and 1.43 (inactive); in test [14], -1.19 (inactive) and 8.89 (active); in test [16] it was 0.626 (inactive) and 0.455 (inactive).

As to `C=CCN(C(=O)C(c1cccs1)N(C(=O)/C=C\C(=O)O)c1c(Cl)cccc1CO)C(C)(C)C` (stereo not given), the composite z-score was 1.49 and 1.64 in test [1]; -1.2 and -1.76 in test [2]; -0.232 and -0.235 in test [3]; -1.69 and -1.27 in test [4]; -1.86 and -2.21 in test [5]; -0.732 and -1.05 in [6]. Moreover, the composite z-score in [7] is -0.301 and -0.512; in [9], -0.791 and -0.727; in [10], 0.228 and -0.554; in test [11], -0.971 and -0.911; in test [15] it was -0.586 and 0.277; in [17], 0.0765 and 0.231. Besides, the composite z-score in [18] is -3.47 and -2.85; in test [19] it was -1.89 and -1.83; in [20] it was -0.309 and -0.338. In addition, the z-score in [8] is 1.06 (inactive) and 1.34 (inactive); in test [12] it was -0.0947 (inactive) and -0.689 (inactive); in test [13], -0.588 (inactive) and -0.587 (inactive); in test [14], -0.351 (inactive) and -0.595 (inactive); in [16] it was -0.717 (inactive) and -1.18 (inactive).

As to `CO[C@H]1COC(=O)CC=C[C@H](C)[C@H](OC)COC(=O)[C@@H](C)COC(=O)CC=C[C@@H]1C`, the composite z-score was -0.62 and -0.66 in [1]; 0.767 and 1.26 in test [2]; -0.14 and -0.143 in [3]; -0.0016 and 0.149 in test [4]; -0.178 and 0.182 in [5]; -0.73 and -0.518 in [6]. Besides, the composite z-score in [7] was -0.104 and 0.0825; in test [9], -0.0446 and -0.0435; in [10], -0.261 and -0.0645; in test [11], 0.65 and 1.07; in test [15], -0.0624 and -0.0356; in test [17] it was -0.177 and -0.239. Further, the composite z-score in test [18] was 0.74 and 1.2; in test [19], 0.327 and 0.287; in [20] it was -0.143 and -0.103. In addition, the z-score in [8] was -0.407 (inactive) and -1.3 (inactive); in test [12] it was -0.23 (inactive) and -0.132 (inactive); in test [13] it was -0.121 (inactive) and -1.49 (inactive); in test [14] it was -0.324 (inactive) and -0.586 (inactive); in [16], 0.432 (inactive) and 0.839 (inactive).

On to `CCOC(=O)C[C@H]1[C@H](OC(=O)c2ccccc2-c2ccccc2)[C@@H](NC(=O)Cc2ccc(OC)cc2)c2cc(OCCCO)ccc2N1C(=O)Cc1ccc(OC)cc1`, for which the composite z-score is 0.169 and 0.18 in [1]; 0.22 and 0.0916 in test [2]; 0.0811 and -0.0737 in test [3]; 0.473 and -0.0644 in test [4]; -0.386 and -0.0483 in test [5]; 0.621 and -0.428 in test [6]. Besides, the composite z-score is 0.927 and -0.835 in [7]; 0.492 and 0.0474 in [9]; -0.0994 and -0.199 in test [10]; 0.407 and -0.949 in [11]; 1.46 and -0.199 in test [15]; 0.139 and -0.176 in test [17]. In addition, the composite z-score is 0.0766 and -0.182 in test [18]; 0.784 and -0.204 in test [19]; 0.0084 and -0.142 in test [20]. For the same compound, the z-score in test [8] is -0.848 (inactive) and -0.382 (inactive); in [12], -0.0142 (inactive) and -0.0701 (inactive); in test [13], -0.572 (inactive) and 0.18 (inactive); in [14], 0.843 (inactive) and 0.39 (inactive); in test [16] it was 2.39 (inactive) and -0.335 (inactive).

(Values after PubChem BioAssay.)
